Only a selection was taken, and hits are over-represented in it overall.
PKM2 inhibitor: qHTS Assay for Inhibitors of Human Muscle isoform 2 Pyruvate Kinase; Pyruvate kinase PKM (Homo sapiens), P14618; purified PKM2, ATP generation, Kinase-Glo luminescence; Potency, µM (highest dose often 57.5 µM), inactives show top-dose activity change, negative = inhibition, most hits filed as inhibitors; 0.058% of 260,000 active; AID 1634, 2009; active = well fitted inhibition curve with a large enough effect; note: nearly all actives have a fitted effect of over 60% in size
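Coupled luciferase luminescence (Kinase-Glo) detects ATP generated from 0.1 mM ADP and 0.5 mM PEP in imidazole buffer pH 7.2 with KCl, MgCl2; 1 h at room temperature. Enzyme at intermediate activity; normalized to uninhibited and no-enzyme controls.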
* marks the source's active call; other numbers are inactive results. Potency is the fitted concentration of half-maximal effect.

SMILES	PKM2 inhibitor
CC(=O)Nc1ccc(N(C(=O)Cn2nnc3ccccc32)C(C(=O)NC2CCCC2)c2ccc(O)c(O)c2)cc1 (stereo not drawn)	44.1%
O=C1C2CCN(CC2)[C@@H]1Cc1ccc2ccccc2c1O	41.8%
O=C(Nc1cccnc1)C1CCN(S(=O)(=O)c2cccs2)CC1	38.4%
c1cncc(CNC2CCCC2)c1	-1.3%
CC(Oc1ccc(-c2ccccc2)cc1)C(=O)O (stereo not drawn)	-1.3%
CN(C)C(=S)SSC(=S)N(C)C	14.1µM*
NP(=O)(OCCCc1ccccc1)Oc1ccccc1Cl (stereo not drawn)	7.0%
S=P(Nn1cnnc1)(c1ccc(Br)cc1)c1ccc(Br)cc1	76.1%
CN(C)C(=O)Oc1ccc(OCc2nc3ccccc3[nH]2)cc1	11.2µM*
CSc1nc2ccccc2n1C(=O)Oc1ccccc1	31.9%

Bioassay records: PubChem, National Center for Advancing Translational Sciences (NCATS)
